# Measurements as given in PubChem BioAssay.
# The source made the active and inactive calls. No stated cut-off is given here; in the data, active means fold change permeability below about 0.7 or above about 1.3; inactive means in between.
# Test: compounds altering in vitro BBB leakiness – cell-based, FITC-avidin fluorescence, HTS, primary screen (AID 1963498); further: test concentration not given here
# Conditions: brain endothelial barrier, actives lie on both sides
row,Structure (SMILES),fold change permeability
1,Cn1c(=O)c2[nH]c(-c3ccc(S(=O)(=O)O)cc3)nc2n(C)c1=O,1 (inactive)
2,Oc1ccc(O)cc1,1.4 (active)
3,COc1ccccc1N1CCN(CC(O)COc2cccc3ccccc23)CC1 (centres undefined),0.8 (inactive)
4,O=C1Nc2ccc(I)cc2/C1=C/c1cc(Br)c(O)c(Br)c1,0.7 (active)
5,CCOC(=O)[C@@H](N)Cc1ccc(O)c(O)c1,0.9 (inactive)
6,CC(C)(C)C(=O)Oc1ccc(S(=O)(=O)Nc2ccccc2C(=O)NCC(=O)O)cc1,0.7 (active)
7,CC(C)(CO)Cc1cc(C(C)(C)C)c(O)c(C(C)(C)C)c1,1.1 (inactive)
8,Cc1cc(C)c(/C=C2\C(=O)Nc3ccccc32)[nH]1,23.2 (active)
9,Oc1ccc2c(c1)OC[C@]1(O)Cc3cc(O)c(O)cc3[C@H]21,1.7 (active)
10,CC(C)(C)c1ccc(C(=O)Nc2ccc(Nc3ccccc3)cc2)cc1,1 (inactive)
11,CN(C)c1ccc(/C=C2\C(=O)Nc3ccccc32)cc1,1.6 (active)
12,N[C@H](CO)C(=O)O,0.8 (inactive)
13,CCCn1c(=O)c2[nH]c(-c3ccc(S(=O)(=O)O)cc3)nc2n(CCC)c1=O,1.1 (inactive)
14,N#C/C(=C1/SC[C@@H](c2ccc(Cl)cc2Cl)S1)n1ccnc1,1.6 (active)
15,CN1[C@@H](CC(=O)c2ccccc2)CCC[C@H]1C[C@H](O)c1ccccc1,1.3 (active)
16,CCCOC(=O)c1c(-c2ccccc2)nc(CC)c(C(=O)SCC)c1CCC,1.5 (active)
17,C[C@@H](c1nc(-c2ccc(C#N)cc2)cs1)[C@](O)(Cn1cncn1)c1cc(F)ccc1F,1.2 (inactive)
18,C[C@]12CC[C@@H]3c4ccc(O)cc4CC[C@H]3[C@@H]1CC[C@@H]2O,1 (inactive)
19,CCSC(=N)N,1.1 (inactive)
20,CC1=C(C(=O)O)N2C(=O)[C@@H](NC(=O)[C@H](N)C3=CCC=CC3)[C@H]2SC1,0.9 (inactive)

row,Structure (SMILES),fold change permeability
1,Cc1cc(N)c2ccccc2[n+]1CCCCCCCCCC[n+]1c(C)cc(N)c2ccccc21,1.6 (active)
2,COc1cc(/C=C/C(=O)N2CCN(CC(=O)N3CCCC3)CC2)cc(OC)c1OC,1 (inactive)
3,O=C(Nc1ccc(-n2nc(C(F)(F)F)cc2C(F)(F)F)cc1)c1ccncc1F,1.2 (inactive)
4,NCc1c[nH]c(=S)n1[C@H]1CCc2c(F)cc(F)cc2C1,1.4 (active)
5,CCCCCCCCCCCCCCSCC(=O)O,1.6 (active)
6,CN1C(=O)CC[C@H]1c1cccnc1,0.9 (inactive)
7,O=c1[nH]c2cc([N+](=O)[O-])c([N+](=O)[O-])cc2[nH]c1=O,1.2 (inactive)
8,NC(=O)OCC(COC(N)=O)c1ccccc1,0.8 (inactive)
9,O=C(O)[C@H]1NCCC[C@H]1C(=O)O,1 (inactive)
10,O=c1cc(-c2ccc([N+](=O)[O-])cc2)nc2c(-c3ccc(Cl)cc3)c(Cc3ccccc3)[nH]n12,1.2 (inactive)
11,CC1(C)CO[C@@H](CC(=O)O)CN1,1.2 (inactive)
12,CN1C2CCCC1CC(NC(=O)c1nn(C)c3ccccc13)C2 (centres undefined),1.4 (active)
13,CCCC[C@@]1(C2CCCC2)Cc2cc(OCC(=O)O)c(Cl)c(Cl)c2C1=O,1.6 (active)
14,Cc1cc(C)nc(SCC(=O)Nc2ncc(Cc3cccc4ccccc34)s2)n1,1.4 (active)
15,COc1cccc(NC(=O)/C=C/c2ccc(Cl)cc2)c1,1.1 (inactive)
16,O=C(O)COc1ccc(C(=O)c2cccs2)c(Cl)c1Cl,1.4 (active)
17,N#Cc1cc([N+](=O)[O-])c2sc(C(N)=O)[n+]([O-])c2c1,1.3 (active)
18,COC(=O)C1=C(C)NC(C)=C(C(=O)OC)C1c1cccc(NC(=O)NCCCN2CCC(c3cccc(OC)c3)CC2)c1,1.2 (inactive)
19,CC(C)(C=O)Cc1cc(C(C)(C)C)c(O)c(C(C)(C)C)c1,1.2 (inactive)
